High-throughput results: PubChem, The Scripps Research Institute Molecular Screening Center
ssDAF12 agonist – S. stercoralis DAF-12 nuclear receptor activators, primary screen, cell-based, luminescence, HEK293, GRIP1 co-expression, lit1-tk-luc | HEK293 ssDAF-12/GRIP1 lit1-tk-luc reporter; % of 3 µM dafachronic acid response | activation, % at 6.8 µM | 1% of 370,000 active | AID 652126, 2013;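 active means activation above the mean over all tested compounds plus 3 SD, cut at about 0.9% in these data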;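 further: 0% = DMSO-only wells and 100% = 3 µM delta7-dafachronic acid wells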
DAX1 inh-1 – DAX1 (NR0B1) inhibitors on StAR promoter, primary screen, cell-based, luminescence, SF-1 (NR5A1), full-length DAX-1 | inhibition, % at 6.8 µM | HEK293T StAR-luciferase reporter, SF-1/DAX-1 repression relief | 1.1% of 370,000 active;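 active means inhibition above the mean over all tested compounds plus 3 SD, cut at about 3.6% in these data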;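 further: 0% = DAX-1 cells with DMSO and 100% = cells lacking DAX-1 with DMSO; higher inhibition means more luminescence from relief of DAX-1 repression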
hcDAF12 agonist – H. contortus DAF-12 nuclear receptor activators, primary screen, cell-based, luminescence, HEK293, lit1-tk-luc reporter; HEK293 hcDAF-12 lit1-tk-luc reporter; 0% DMSO, 100% Δ7-dafachronic acid; activation, % at 6.8 µM; 1.4% of 370,000 active;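 active means activation above the mean of all tested compounds plus 3 SD, cut at about 5.5% in these data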;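 further: 100% = response to 3 µM Δ7-dafachronic acid high control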
DAX1 inh-2 – DAX1 (NR0B1) inhibitors, primary screen, cell-based, HEK293, Gal4-DAX1, luciferase luminescence; Nuclear receptor subfamily 0 group B member 1 (Homo sapiens), P51843; HEK293 Gal4-DAX1 luciferase reporter; inhibition, % at 6.75 µM; 0.99% of 340,000 active; AID 504766, 2011;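 active means inhibition above the mean over all tested compounds plus 3 SD, cut at about 4.2% in these data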;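 further: 0% = DAX1-transfected cells with DMSO and 100% = empty-vector control cells with DMSO; inhibition shows as a rise in luminescence from relieved DAX1 repression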
Target sequence (P51843 207-470 limits assumed): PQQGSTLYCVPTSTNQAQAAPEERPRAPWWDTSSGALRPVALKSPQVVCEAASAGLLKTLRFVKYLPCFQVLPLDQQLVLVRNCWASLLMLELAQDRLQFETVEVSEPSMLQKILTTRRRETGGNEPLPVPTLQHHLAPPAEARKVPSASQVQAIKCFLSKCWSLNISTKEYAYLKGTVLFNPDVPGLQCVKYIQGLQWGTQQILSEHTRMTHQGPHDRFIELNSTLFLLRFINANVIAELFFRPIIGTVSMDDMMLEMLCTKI
hgDAF12 agonist – H. glycines DAF-12 receptor agonists, primary screen, cell-based, luminescence, HEK293, GAL4 fusion, UAS-luciferase; Nuclear hormone receptor DAF-12 (Heterodera glycines), GAL4 fusion; HEK293 GAL4-hgDAF12 UAS-luciferase reporter, agonist luminescence; normalized to butyrate control; activation, % at 6.8 µM; 1.8% of 370,000 active;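 active means activation above a cutoff set at the mean of all screened compounds plus 3 SD, cut at about 10% in these data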;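 further: 0% = DMSO wells and 100% = sodium butyrate wells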
* hit, by the source's call; . = not tested or not shown. Compounds with a hit are over-represented: about 4.1% of the library has one in this group of screens.

SMILES | ssDAF12 agonist | DAX1 inh-1 | hcDAF12 agonist | DAX1 inh-2 | hgDAF12 agonist
CCN1CCN(C(=O)CSCc2nc(-c3ccc(OC)c(OC)c3)oc2C)CC1 | -1.3 | 0.0 | 4.9 | 1.4 | 3.2
O=C(CSc1ncnc2c1cnn2-c1ccccc1)NC1CCCC1 | 0.0 | 0.9 | 5.7* | 0.7 | 2.4
O=C(N[C@H](C(=O)N1CCC[C@H]1C(=O)NC1CCCC1)c1ccccc1)c1ccc(Cl)c(Cl)c1 | -0.5 | 0.0 | 1.1 | . | -2.5
O=C(Cn1nnc2ccccc21)c1cccc([N+](=O)[O-])c1 | -1.8 | 0.0 | -1.4 | 0.3 | -2.0
COc1ccc(-c2nnc(-c3ccccc3)o2)cc1OC | -0.2 | 2.3 | 1.4 | 2.5 | 10.5*
Cc1[nH][nH]c(=O)c1N=Nc1ccc(S(N)(=O)=O)cc1 | -1.6 | -0.6 | -1.1 | . | -6.3
COc1ccc(C(CNC(=O)CSc2ccccc2F)N2CCOCC2)cc1 (centres undefined) | 1.1* | -0.2 | -0.7 | 0.4 | -0.9
CC(C)(N[C@@H](Cc1c[nH]c2ccccc12)C(=O)NCCCc1ccccc1)C(=O)NCc1ccccc1 | -1.8 | . | 1.5 | . | 0.7
Cc1sc2nc(-c3cccnc3)nc(Cl)c2c1-c1ccccc1 | -0.9 | 0.2 | -3.9 | 4.3* | 3.3
COc1cccc(C=Nc2ccccc2C#N)c1O | 2.1* | 0.5 | 4.0 | 0.3 | 1.0
COC(=O)c1c(NC(=O)CCS(=O)(=O)c2ccccc2)sc2c1CCN(C)C2 | -0.5 | -0.8 | -0.6 | 0.0 | 3.5
O=C(/C=C1\OCc2cc(OCc3ccccc3)ccc21)OCc1ccccc1 | -1.1 | 0.7 | -0.1 | . | 3.9
O=C(COc1ccccc1F)Nc1ccc(S(=O)(=O)Nc2nccs2)cc1 | -1.1 | -0.2 | -1.3 | 1.4 | -5.3
Cc1cccc(N(CC(=O)NCc2ccco2)S(=O)(=O)c2ccccc2)c1 | -0.5 | 0.1 | -0.1 | 1.3 | 2.8
O=C(COC(=O)CCS(=O)(=O)c1ccc(Cl)cc1)Nc1ncc(Cl)cc1Cl | -0.5 | -0.5 | 0.0 | 4.8* | -0.7
COc1c2c(cc3oc(=O)ccc13)OC(C)(C)C=C2 | -1.0 | 0.6 | 3.9 | 3.8 | 10.3
CC(=O)C1=C(C)N(Cc2ccc(Cl)cc2)C(=S)NC1c1ccc(Cl)cc1 (centres undefined) | -0.8 | -0.2 | -0.4 | . | -4.0
COc1ccccc1N(C)S(=O)(=O)c1ccc(C(=O)NCc2ccccc2CN2CCCC2)cc1 | -1.9 | 4.2* | -1.6 | 0.0 | -3.6
O=C(N/N=C/c1coc2ccccc2c1=O)c1cccc([N+](=O)[O-])c1 | -0.5 | 0.7 | 1.0 | -1.1 | 0.8
O=[N+]([O-])c1ccccc1N=NNc1ccccc1 | 1.6* | 0.2 | 3.2 | 0.1 | 2.7
CC(C)[C@@H]1NC(=O)[C@@H]2CSCCS(=O)(=O)N2C1=O | -1.0 | 1.4 | -0.1 | . | 1.7
O=C(/C=C/c1ccccc1)c1ccc2c(c1)OCCCCO2 | -0.2 | 2.0 | 3.8 | 1.9 | 12.0*
Cc1nc2ccc(NC(=O)Cc3c(F)cccc3Cl)cc2s1 | -0.7 | 1.6 | 1.0 | 3.4 | 10.8*
CCN(CC1CCCO1)C(=O)CCc1nnc(CCc2ccccc2)o1 (centres undefined) | -0.6 | 3.5 | 3.5 | 3.1 | 9.8
O=C(N/N=C/c1cccnc1)c1ccc2ccccc2c1O | -0.8 | 1.6 | 1.6 | 0.6 | 0.4
SMILES | ssDAF12 agonist | DAX1 inh-1 | hcDAF12 agonist | DAX1 inh-2 | hgDAF12 agonist
COC(=O)[C@]12C[C@H](CC(=O)N3CCC(c4ccccc4)CC3)C(=O)N(Cc3ccccc3)C1=C[C@H](COCc1ccccc1)O[C@@H]2C | -1.3 | -0.1 | -3.3 | . | 0.7
COC(=O)[C@]12C[C@H](CC(=O)NCCCN3CCCC3=O)C(=O)N(CCc3ccc(OC)c(OC)c3)C1=C[C@H](C1CCCC1)O[C@@H]2C | -1.6 | 0.3 | -1.8 | . | -1.3
COC(=O)c1nc(-c2ccc(C)cc2)oc1N(C)C | 1.0* | -0.8 | 5.2 | 0.8 | 2.5
COc1ccc(C)cc1NC(=O)CN(C)S(=O)(=O)c1ccc2c(c1)CC(C)N2C(C)=O (centres undefined) | -0.6 | 0.0 | 1.0 | -0.7 | -1.9
O=C(NCCc1ccc(Cl)cc1)c1ccc2c(c1)OCCO2 | 0.1 | 2.4 | 4.6 | 0.7 | 11.1*
C[C@@H]1CN(C(=O)OC(C)(C)C)CCN1c1ccc(Br)c(C#N)c1 | -2.1 | -2.5 | -1.2 | . | 2.5
Cc1ccc(S(=O)(=O)NCC2CCN(C(=O)C(=O)c3cccs3)CC2)cc1 | -0.3 | -0.1 | -0.6 | . | -1.3
CC(C)(C)c1ccc(-c2nnc(SCc3ccccc3)n2Cc2ccco2)cc1 | -2.0 | -1.6 | -0.9 | . | -3.6
CC1CCCC(C)N1CCCNC(=O)c1ccc2nc(N3CCCCC3)sc2c1 (centres undefined) | -0.6 | 3.8* | 2.0 | 2.4 | 8.7
Cc1ccc(S(=O)(=O)N2CCC(=O)N(C(COCc3ccc(Cl)cc3Cl)Cc3ccccc3)CC2)cc1 (centres undefined) | -1.6 | -0.6 | -0.8 | 5.3* | 2.6
OCCNc1nc(-c2ccccc2)c2cc(Cl)ccc2n1 | -1.4 | -0.1 | -1.4 | -0.3 | -1.4
COc1ccccc1C(=O)Nc1nnc(S(=O)(=O)N2CCC(C)CC2)s1 | -0.6 | 0.2 | 0.7 | 5.0* | 3.4
CCCCn1c(CN2CCOCC2)nc2c1c(=O)n(C)c(=O)n2C | -0.9 | -0.5 | 0.2 | 0.3 | 10.8*
Cn1c(=O)[nH]c2c(Br)nccc21 | -1.2 | -0.9 | -0.5 | . | -1.0
CCOc1ccc2nc(NC(=O)Cn3[nH]c(=O)c4ccccc4c3=O)sc2c1 | -1.2 | 1.2 | 0.3 | 6.8* | 11.1*
COc1ccc(-n2cc(C(=O)c3ccccc3O)cn2)cc1 | 0.3 | 3.5 | 4.8 | -0.4 | 11.1*
COc1ccc(C/C(N)=N/O)cc1 | -1.1 | 0.1 | -0.3 | 0.1 | 1.2
COc1cc(NC(=O)C2C3C=CC(C3)C2C(=O)O)ccc1NC(=O)c1ccccc1 (centres undefined) | -1.4 | -0.2 | -2.7 | 0.2 | -2.3
CCOc1ccc(CCN2CN(CC)CNC2=S)cc1OCC | -0.5 | 0.2 | -2.0 | 4.9* | -1.1
CCOC(=O)c1sc(NCc2ccco2)c(-c2nc3ccccc3s2)c1N | 0.2 | 0.4 | 6.2* | 1.0 | 4.0
CC(C)C(NC(=O)c1ccccc1NC(=O)c1ccccc1)C(=O)NCCCn1ccnc1 (centres undefined) | . | . | . | 3.8 | .
COc1ccc(-c2csc(C(O)c3ccccc3)n2)cc1 (centres undefined) | -0.2 | 3.8* | 2.6 | . | 4.6
